L3MBTL1 inh: blocks human L3MBTL1. hit rate 0.66% among 230,000. AlphaScreen L3MBTL1–H3K9me1 peptide binding. Q9Y468. Potency, µM (series often up to 57.1 µM), inactives show top-dose activity, negative = inhibition, usual class: inhibitors; further: potency means the concentration at half of the fitted maximal effect; nearly all actives have a fitted effect of over 60% in size
Target sequence (Q9Y468 whole entry, looked up): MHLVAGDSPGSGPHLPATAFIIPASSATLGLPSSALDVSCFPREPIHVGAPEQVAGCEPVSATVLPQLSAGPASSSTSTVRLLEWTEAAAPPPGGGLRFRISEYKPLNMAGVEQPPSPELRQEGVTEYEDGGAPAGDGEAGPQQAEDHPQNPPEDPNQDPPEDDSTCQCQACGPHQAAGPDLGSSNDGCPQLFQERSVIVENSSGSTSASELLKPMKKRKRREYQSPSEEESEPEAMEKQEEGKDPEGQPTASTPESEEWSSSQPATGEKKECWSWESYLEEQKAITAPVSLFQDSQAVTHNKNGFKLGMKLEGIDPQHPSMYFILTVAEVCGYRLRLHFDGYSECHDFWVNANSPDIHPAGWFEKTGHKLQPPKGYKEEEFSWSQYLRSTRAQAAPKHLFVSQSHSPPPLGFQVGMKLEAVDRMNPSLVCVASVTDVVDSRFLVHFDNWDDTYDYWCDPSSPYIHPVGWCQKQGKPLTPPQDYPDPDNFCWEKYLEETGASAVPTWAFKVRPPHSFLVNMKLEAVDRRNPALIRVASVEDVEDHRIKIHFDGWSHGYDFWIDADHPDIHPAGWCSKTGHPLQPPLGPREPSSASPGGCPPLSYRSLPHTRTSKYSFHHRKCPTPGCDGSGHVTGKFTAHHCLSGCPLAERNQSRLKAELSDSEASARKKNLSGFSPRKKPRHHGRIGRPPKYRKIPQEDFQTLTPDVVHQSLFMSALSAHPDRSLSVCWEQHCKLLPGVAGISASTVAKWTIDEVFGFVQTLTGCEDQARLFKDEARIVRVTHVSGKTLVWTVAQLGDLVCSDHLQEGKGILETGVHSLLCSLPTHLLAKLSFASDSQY
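L3MBTL1 50 nM + b-AHA-H3(1-15)K9me1 75 nM, 30 min RT; compound added, 30 min RT; streptavidin donor/Ni-chelate acceptor beads 10 ug/mL each final, 30 min RT dark; AlphaScreen read.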
Eya2 phos inh: blocks the phosphatase activity of human Eya2; hit rate 0.006% among 330,000; O00167; Potency, µM (top dose mostly 76.9 µM), for the others: at the top dose activity, negative = inhibition, most hits filed as inhibitors; recombinant Eya2, OMFP fluorescence dephosphorylation (OMFP is methylfluorescein phosphate); further: potency means the concentration at half of the fitted maximal effect
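Eya2 protein (added as 0.2 uM solution) was preincubated with compound for 10 min at ambient temperature in 50 mM HEPES pH 7.5, 50 mM NaCl, 5 uM MgCl2, 0.05% BSA, 1 mM DTT. OMFP (added at 50 uM) then reacted 10 min; fluorescence read at 485/525 nm.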
CtBP-E1A inh: CtBP/E1A binding inhibition. AlphaScreen GST-E1A/His-CtBP binding, 1536-well; hits give low values. activity change, % (test concentration not listed). hit rate 0.49% among 340,000. AID 651724; in the data active means activity change below about -65%; inconclusive means mostly about -30% to -63%
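GST-E1A and His-tagged CtBP (125 nM each as 5X stock) were preincubated with pin-transferred compound for 2 h at 37 °C in the dark, then glutathione donor and nickel acceptor beads were added for 1 h before AlphaScreen reading.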
uPA surface inh: inhibitors of cell surface uPA generation. cell surface uPA generation assay, qHTS. Potency, µM (series often up to 38.3 µM), for the others: top-dose activity change, negative = inhibition, usual class: inhibitors. hit rate 0.31% among 330,000. AID 540303; active means well fitted inhibition curve with a large enough effect; inconclusive means small, poorly fitted or top-dose-only effect; inactive means no such curve, though single readings can be large or run the other way; tested in mouse RAW 264.7 cells; further: potency means the concentration at half of the fitted maximal effect; nearly all actives have a fitted effect of over 55% in size
Six1-Eya2 inh: blocks human Six1 binding to Eya2; hit rate 0.56% among 360,000; AlphaScreen GST-Six1/His-Eya2 binding, biochemical; hits give low values; activity change, % (no concentration beside the values); in the data active means activity change below about -65%; inconclusive means mostly about -30% to -63%
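Six1/Eya2 binding was read as AlphaScreen signal after compounds were pinned into GST-Six1 plus His-tagged Eya2 (5X stock 250/500 nM) in pH 8.0 Tris/NaCl/TCEP buffer, beads added, then incubated 1 h, 37 C, dark.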
USP2a block: inhibitors of human ubiquitin-specific protease USP2a. O75604. Potency, µM (series often up to 38.3 µM), for the others: at the top dose activity change, negative = inhibition, hits mostly inhibitors. AID 463254. hit rate 0.01% among 330,000. USP2 core, Ub-CHOP2 coupled fluorogenic reporter, 485/531;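 further: potency means the concentration at half of the fitted maximal effect; plate controls were DMSO wells for no effect and full inhibition by NEM control for full effect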
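Deubiquitinase activity read as fluorescence (485/531 nm) after Ub-CHOP2 cleavage activates the enterokinase reporter on its substrate; USP2 core 10nM, Ub-CHOP2 and substrate 25nM each, 30min compound preincubation then 60min RT; data normalized to NEM, curves fitted.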
Numbers without * were called inactive; [ ] = another dose, or the depositor's remark. Only some compounds are listed: those with a hit (about 1.2% of all), similar ones and a draw of the others. Unless noted, the call rests on the fitted dose curve; in most records, active means well fitted curve in the direction sought with a large enough effect; inconclusive means small, poorly fitted or top-dose-only effect, or another doubt; inactive means no such curve, though single readings can be large; an effect the other way counts as inactive or inconclusive. Unless noted, on the % scale 0 is the no-effect control and ±100 the full control effect.

O=C(N/N=C/c1cc(Br)c(O)c(Br)c1O)c1cccnc1 was read as Eya2 phos inh 1%, uPA surface inh -3%, Six1-Eya2 inh -91* and USP2a block 0%.
For CCc1ccc(-c2nc(CS(=O)CC(=O)NC3CCCCCC3)c(C)o2)cc1 (centres undefined) the results were Eya2 phos inh 11%, CtBP-E1A inh -11, uPA surface inh -3%, Six1-Eya2 inh -5 and USP2a block -1%.
For O=C(O)CN1C(=O)/C(=C/c2ccc(N3CCCCC3)o2)SC1=S the results were L3MBTL1 inh 32µM*, Eya2 phos inh inconclusive, CtBP-E1A inh -3, uPA surface inh -23%, Six1-Eya2 inh inconclusive and USP2a block 13%.
For O=C1c2ccccc2NC(c2cccc(F)c2)N1Cc1ccco1 (centres undefined) the results were L3MBTL1 inh 4.5µM*, Eya2 phos inh -1%, CtBP-E1A inh -10, uPA surface inh -28%, Six1-Eya2 inh -10 and USP2a block -1%.
Screening O=C(Nc1nc2ccccc2[nH]1)c1ccc(Cl)c(S(=O)(=O)N2CCCC2)c1 returned Eya2 phos inh 0%, CtBP-E1A inh -73*, uPA surface inh -12%, Six1-Eya2 inh inconclusive and USP2a block -7%.
For CC(C)C(=O)NC(c1ccc(Cl)cc1Cl)c1ccc2cccnc2c1O (centres undefined) the results were L3MBTL1 inh 1%[2.29 µM], Eya2 phos inh -2%, uPA surface inh inconclusive, Six1-Eya2 inh -14 and USP2a block 0%.
`Cc1c(C(=O)O)c(O)cc2c1C(=O)c1c(O)c([C@@H]3O[C@H](CO)[C@@H](O)[C@H](O)[C@H]3O)c(O)c(O)c1C2=O` gave L3MBTL1 inh 10µM*, Eya2 phos inh -17%, CtBP-E1A inh -2, uPA surface inh -8%, Six1-Eya2 inh inconclusive and USP2a block -1%.
CCN(C(=O)COC(=O)/C=C/c1c(C)nn(-c2ccccc2)c1C)C1CCS(=O)(=O)C1 (centres undefined) was read as Eya2 phos inh 3%, CtBP-E1A inh -71*, uPA surface inh -1%, Six1-Eya2 inh -7 and USP2a block 8%.
For CC(NC(=O)Cn1nc(C(=O)O)c2ccccc2c1=O)C12CC3CC(CC(C3)C1)C2 (centres undefined) the results were L3MBTL1 inh 5%, Eya2 phos inh 5%, CtBP-E1A inh -1, uPA surface inh -3%, Six1-Eya2 inh -6 and USP2a block 0%.
COc1ccc(-c2nnc3c4ccccc4c(C)nn23)cc1S(=O)(=O)N1CCN(CCO)CC1 was read as L3MBTL1 inh -3%, Eya2 phos inh -5%, CtBP-E1A inh -82*, Six1-Eya2 inh -71* and USP2a block -1%.
`Cn1cc(C(=O)N/N=C/c2c(O)ccc3ccccc23)ccc1=O` gave L3MBTL1 inh inconclusive, Eya2 phos inh 0%, uPA surface inh inconclusive, Six1-Eya2 inh -89* and USP2a block 0%.
Screening Cc1ccc(C)c(N2CCN(S(=O)(=O)c3ccc4c(c3)NC(=O)CS4)CC2)c1 returned Eya2 phos inh -15%, CtBP-E1A inh -13, uPA surface inh 1%, Six1-Eya2 inh -13 and USP2a block -6%.
For CC1=C(C(=O)OCC2CCCO2)C(c2ccsc2)C2=C(CCCC2=O)N1 (centres undefined) the results were Eya2 phos inh 6%, CtBP-E1A inh 5, uPA surface inh -3%, Six1-Eya2 inh 6 and USP2a block 8%.
COCCNC(=O)c1cccc(S(=O)(=O)N2CC3(C)CC2CC(C)(C)C3)c1 (centres undefined) was read as L3MBTL1 inh -7%, Eya2 phos inh -14%, CtBP-E1A inh -2, uPA surface inh 4µM*, Six1-Eya2 inh 14 and USP2a block -1%.
`CCCNC(=O)C(Cc1ccc(F)cc1)NC(=O)c1ccc(C#N)cc1` (centres undefined) gave L3MBTL1 inh 1%, Eya2 phos inh 2%, CtBP-E1A inh 6, uPA surface inh 8%, Six1-Eya2 inh 0 and USP2a block 0%.
Screening Oc1cc(Nc2cccnc2)cc2cccnc12 returned L3MBTL1 inh 32µM*, Eya2 phos inh -17%, uPA surface inh inconclusive and USP2a block -2%.
CCC(C)NC(=O)c1ccc2c(Cl)c3c(nc2c1)CCC3 (centres undefined) was read as L3MBTL1 inh 6%, Eya2 phos inh -13%, CtBP-E1A inh -1, uPA surface inh inconclusive, Six1-Eya2 inh 16 and USP2a block 0%.
For O=C(c1ccc2ncsc2c1)N1CCCCC1 the results were Eya2 phos inh 9%, CtBP-E1A inh 3, uPA surface inh -1%, Six1-Eya2 inh 2 and USP2a block -1%.
`CC(C)c1cc(NC(=O)CCl)on1` gave L3MBTL1 inh -3%, Eya2 phos inh 5%, uPA surface inh 6.3µM*, Six1-Eya2 inh 9 and USP2a block 0%.
`Cc1ccc(/C=N/Nc2cn[nH]c(=O)n2)o1` gave L3MBTL1 inh 2%, Eya2 phos inh 6%, CtBP-E1A inh -68*, uPA surface inh 3%, Six1-Eya2 inh inconclusive and USP2a block 2%.
`COc1ccc(C(N)c2csc(Nc3ccc(C(F)(F)F)cn3)n2)cc1` (centres undefined) gave CtBP-E1A inh inconclusive and Six1-Eya2 inh -9.
Cc1ccc(-c2csc(C(O)c3ccccc3)n2)cc1C (centres undefined) was read as CtBP-E1A inh 8 and Six1-Eya2 inh 5.
N#Cc1ccsc1NC(=O)c1ccccn1 was read as L3MBTL1 inh -24%, Eya2 phos inh 8%, CtBP-E1A inh inconclusive, uPA surface inh -4%, Six1-Eya2 inh -67* and USP2a block 0%.
`NC(=S)c1ccc[n+]([O-])c1` gave CtBP-E1A inh -1, uPA surface inh 6% and Six1-Eya2 inh 6.
For COc1cc(O)c2c(=O)c(-c3ccc(O[C@@H]4O[C@H](CO)[C@@H](O)[C@H](O)[C@H]4O)cc3)coc2c1 the results were Eya2 phos inh 2%, CtBP-E1A inh -2, uPA surface inh -8%, Six1-Eya2 inh -2 and USP2a block -1%.
`CC(=O)NC(c1ccco1)c1ccc2cccnc2c1O` (centres undefined) gave L3MBTL1 inh inconclusive, Eya2 phos inh -1%, CtBP-E1A inh -97*, uPA surface inh -14%, Six1-Eya2 inh -93* and USP2a block 1%.
